Assay outcomes (PubChem BioAssay)
This is a sample that favours compounds with a hit; in the whole collection about 28% have one here.
CYP2C19 inh = human CYP2C19 inhibition; P33261; CYP2C19 Supersomes, luciferin-H EGE luminescence, 30 min; inhibition, % at 5 µM; hit rate 21% among 96,000; AID 778;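 active means CYP2C19 inhibition above a set limit at 5 µM in the primary screen, cut at about 50% in these data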;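 further: plate controls were negative control wells for no effect and 2.5 mM tranylcypromine positive control for full effect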
Target sequence (P33261 whole entry, looked up): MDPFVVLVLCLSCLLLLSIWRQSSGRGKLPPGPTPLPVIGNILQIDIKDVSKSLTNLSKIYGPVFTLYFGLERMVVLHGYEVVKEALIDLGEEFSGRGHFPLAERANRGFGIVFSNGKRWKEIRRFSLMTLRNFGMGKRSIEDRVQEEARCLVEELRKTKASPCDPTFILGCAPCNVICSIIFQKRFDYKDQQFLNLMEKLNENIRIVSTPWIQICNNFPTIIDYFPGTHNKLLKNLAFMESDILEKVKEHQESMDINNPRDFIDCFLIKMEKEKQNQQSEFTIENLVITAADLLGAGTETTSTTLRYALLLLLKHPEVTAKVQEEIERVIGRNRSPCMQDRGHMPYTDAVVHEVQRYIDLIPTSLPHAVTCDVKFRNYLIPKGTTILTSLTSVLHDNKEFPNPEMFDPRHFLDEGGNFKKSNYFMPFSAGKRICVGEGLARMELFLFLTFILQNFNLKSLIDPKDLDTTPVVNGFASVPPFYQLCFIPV
CYP2C9 activ = activators of human CYP2C9; P11712; recombinant CYP2C9, luciferin-H conversion, luminescence; stronger effect = higher value; factor 1 = untreated enzyme, 0 = blocked; activation factor at 5 µM; hit rate 1.4% among 96,000; AID 1024;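 active means activation factor of 2 or more for CYP2C9 at a 5 µM dose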;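 further: 0 = sulfaphenazole-blocked wells and 1 = vehicle-only wells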
PTK2B oligo ant = blocks oligomerization of human Pyk2 in cells | Q14289 | Q293 cells, Pyk2 FERM NanoBiT luminescence; stronger effect = lower value | z-score (the deposit names both 25 µM and 10 µM) | hit rate 0.83% among 99,000;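 active means Z-score of -3 or lower, scaled per plate to the spread of control and sample wells; inactive means z-score above -3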;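 further: negative z-score means lost luminescence so less FERM oligomerization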
CYP2C9 inhib = blocks human cytochrome P450 2C9 | P11712 | CYP2C9 Supersomes, luciferin-H conversion, luminescence | inhibition, % at 5 µM | hit rate 20% among 96,000 | AID 777;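 active means blocking of liver enzyme CYP2C9 beyond about 50% at 5 µM, limit read from the data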
CYP2C19 act = cytochrome P450 2C19 (human) activation; P33261; recombinant CYP2C19, luciferin-H EGE luminescence; stronger effect = higher value; 0 = fully inhibited enzyme, 1 = untreated enzyme; activation factor at 5 µM; 96,000 tested, under 10 active; AID 1025;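 active means activation factor of at least 2 at 5 µM in the primary screen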;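 further: 0 = wells with 2.5 mM tranylcypromine and 1 = vehicle-only wells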
The depositor's hits bear a star; . = no result given.

SMILES	CYP2C19 inh	CYP2C9 activ	PTK2B oligo ant	CYP2C9 inhib	CYP2C19 act
CN(CCCNC(=O)C1CCCN(S(=O)(=O)c2cnc[nH]2)C1)c1ccccc1 (stereo not drawn)	88.7*	0.2	.	76.6*	0.1
CC/C(=C\C(=O)c1ccncc1)Nc1ccc(Br)cc1	99.3*	0.1	-0.55	89.2*	0
O=C(NCCC1=CCCCC1)C1CCN(C(=O)c2ccc(Cl)cc2)CC1	10.3	0.6	1.06	40.0	0.9
Cc1cccc(C)c1OCC(=O)NNC(=O)Nc1ccc(Cl)cc1	41.9	1.1	1.18	-13.6	0.6
Cc1ccc2c(c1)N(CCC(=O)NCCN1CCOCC1)C(=O)CO2	-5.1	1	3.11	0.1	1.1
Fc1ccc(NCc2cccnc2)cc1	57.8*	0.8	0.48	17.2	0.4
CS(=O)(=O)N(CC(=O)NCc1ccncc1)c1cc(Cl)cc(Cl)c1	99.7*	0.1	0.4	86.7*	0
COc1ccc(C(=O)O/N=C(/C)c2cccs2)cc1	47.7	0.1	0.12	91.4*	0.5
Cc1[nH]cnc1CSCCN	-6.4	0.3	0.69	73.6*	1.1
CCCS(=O)(=O)c1c(S(=O)(=O)CCC)c2c3ccccc3ccn2c1C(N)=O	2.0	1	0.99	-0.3	1
CCCn1c2ccccc2c2nnc(SCC(=O)Nc3cc(C)on3)nc21	4.0	0.7	-0.63	32.7	1
Cc1ccc(-c2cc(C(=O)NCc3ccccn3)no2)cc1	45.7	0.5	-0.47	47.3	0.5
O=C1CC(N(O)C2CC(=O)N(Cc3ccccc3)C2=O)C(=O)N1Cc1ccccc1 (stereo not drawn)	17.1	0.9	-0.89	11.1	0.8
CCOC(=O)N1CCC(n2c(SCC(=O)Nc3ccccc3OC)nc3ccccc3c2=O)CC1	90.1*	0	-2.11	95.4*	0.1
CCOC(=O)Cn1c(=O)c2c(nc3n2CCCCN3c2ccc(C)cc2)n(C)c1=O	-2.1	1	0.4	2.1	1
CCOc1ccc(C(=O)NCc2cccnc2)cc1	44.3	0.9	0.64	8.1	0.6
CCC(C)(C(=O)NC1CCCCC1)N(Cc1ccco1)C(=O)c1ccccn1 (stereo not drawn)	2.3	1	0.87	-3.6	1
O=C(CCC(=O)c1cccs1)OCC(=O)N1CCN(S(=O)(=O)c2ccccc2)CC1	1.2	0.9	0.54	12.6	1
CC(C)(C)OC(=O)NCCc1nnc(SCc2ccc(Cl)cc2)o1	24.7	0.5	0.01	53.9*	0.8
CC(=O)c1ccc(NC(=O)C2CCCN2S(=O)(=O)c2ccc(F)cc2)cc1 (stereo not drawn)	66.0*	0.3	.	74.0*	0.3
Nc1nc(N)nc(-c2ccc(Oc3ccccc3)cc2)n1	33.5	0.5	-0.39	51.3*	0.7
Cc1cc(C)cc(Oc2nc(-c3ccccc3)cc(C)c2S(C)(=O)=O)c1	51.7*	0.1	-1.58	88.7*	0.5
CCOC(=O)/C(C#N)=C/c1cc(C)n(-c2ccccc2)c1C	52.4*	0.5	-1.12	53.8*	0.5
CCCCCCc1cc2cc(-c3nnc(-c4ccccc4O)o3)c(=O)oc2cc1O	14.1	0.1	-1.66	89.8*	0.9
CCOc1ccc(-n2c(SCc3nc(-c4ccc(C)cc4)no3)nnc2-c2ccncc2)cc1	79.6*	0.2	-0.57	80.4*	0.2
SMILES	CYP2C19 inh	CYP2C9 activ	PTK2B oligo ant	CYP2C9 inhib	CYP2C19 act
Cc1ccc(NC(=O)NC(=O)CN2C(=O)NC3(CCc4ccccc43)C2=O)c(C)c1 (stereo not drawn)	40.9	0.7	-1.65	31.5	0.6
Cc1cc(NS(=O)(=O)c2ccc(NC(=O)Nc3ccccc3)cc2)no1	0.8	0.9	0.9	6.8	1
Cn1c(C(=O)N2CCOCC2)cnc1Sc1ncc(C(F)(F)F)cc1Cl	8.2	0.8	0.41	20.6	0.9
CCOC(=O)c1c(C)[nH]c(C(=O)Cn2c(=O)oc3ccccc32)c1C	-3.4	0.9	0.71	9.4	1
CC1CCCCC1NC(=O)CSc1nnc(-c2ccccc2)n1N (stereo not drawn)	88.2*	0.4	2.1	56.1*	0.1
COc1ccc(S(=O)(=O)NC(CC(=O)NCCc2ccc(OC)c(OC)c2)c2ccco2)cc1 (stereo not drawn)	2.1	0.9	2.1	9.7	1
CCOC(=O)c1ncn2c1C(=O)OC2(C)C	11.9	0.9	0.14	9.4	0.9
O=C(NNC(=O)C1CC(c2cccnc2)=NO1)Nc1cccc(F)c1 (stereo not drawn)	-15.4	1.1	-0.18	-11.2	1.2
CC1CCCCN1C(=O)CSc1nc2cc3c(cc2c(=O)n1Cc1ccc2c(c1)OCO2)OCO3 (stereo not drawn)	48.7	0.5	-2.05	51.5*	0.5
CCc1ccc(S(=O)(=O)NCc2cn3c(C)csc3n2)s1	77.7*	1.2	.	-20.3	0.2
O=C(CNC(=O)c1ccco1)NCC(=O)OCc1ccc(C(=O)Oc2ccc(Cl)cc2)cc1	13.3	0.4	0.34	58.2*	0.9
COc1ccc2nc(SCC(=O)Nc3ccc4sc(C)nc4c3)c(C#N)cc2c1	24.8	0.5	-0.8	45.4	0.8
O=C(COc1cccc(Oc2ccccc2)c1)Nc1ncccn1	38.0	0.9	0.18	11.4	0.6
Cc1ccccc1-c1cc(C(=O)n2cccn2)c2cc(Cl)ccc2n1	62.0*	0.8	-0.84	15.1	0.4
c1ccc2[nH]c(SCc3ccc(-c4nnco4)cc3)nc2c1	99.4*	0.1	1.13	94.7*	0
CCOC(=O)c1cnc2c(OC)cccc2c1N1CCN(c2ccc(OC)cc2)CC1	67.3*	0.3	-0.95	73.0*	0.3
COCCN(CC(=O)NCc1ccccc1)C(=O)CCC(=O)Nc1ccccn1	0.1	1	0.56	-4.6	1
Cc1cc(C(=O)CSc2nc3ccccc3c(=O)n2C)c(C)n1Cc1ccc2c(c1)OCO2	76.2*	0.2	0.07	84.7*	0.2
COc1ccc(CCNC(=O)NC(C(F)(F)F)C(F)(F)F)cc1OC	23.4	1	0.21	4.3	0.8
CCOC(=O)c1ccccc1NC1CC(=O)N(c2ccccc2C)C1=O (stereo not drawn)	80.5*	0.2	-1.57	75.8*	0.2
NC(=O)C[C@@H]1N[C@]2(C(=O)Nc3ccccc32)[C@@H]2C(=O)N(c3cc(C(F)(F)F)ccc3Cl)C(=O)[C@H]12	24.1	0.7	-0.13	25.3	0.8
COc1ccc(CSc2nnc3n(C)c(=O)c4c5c(sc4n23)CCCC5)cc1	-3.4	1	.	-2.7	1
CCCCNC(=O)COC(=O)c1cc(C)nc2ccccc12	74.7*	2.6*	0.48	-160.0	0.3
COc1ccc(NC(=S)NCCc2ccc(Cl)cc2)c(OC)c1	85.7*	0.8	-0.69	22.5	0.1
CC(=O)OCc1c(F)c(F)c(-n2nc(C)cc2C)c(F)c1F	-22.1	1.4	1.05	-35.1	1.2
CCOc1ccc(CCNC(=O)CCN2C(=O)COc3ccccc32)cc1OCC	14.6	0.7	1.25	32.2	0.9
Cc1nc(-c2ccccc2)sc1C(=O)CSc1ccccc1	4.1	0.2	0.77	79.6*	1
COc1ccc(C2C(C(=O)Nc3cccc(C)n3)c3ccccc3C(=O)N2C)cc1OC (stereo not drawn)	4.4	0.8	-0.3	17.2	1
